The results in this text go back to PubChem BioAssay (NCATS).

Several values for one entry are separate records, joined by “and”; a condition that tells them apart may be missing. Identical values can stand only once. Records with an inconclusive call do not appear. Activity calls are given as the source filed them. Calls follow the shape of the full dose curve.
Potency is read from the fitted curve at half-maximal effect.

One test in a line: Primary qHTS to identify inhibitors of SARS-CoV-2 cell entry (AID 1645846). Also: nearly all actives have a fitted effect of over 45% in size. Particulars: SARS-CoV-2 pseudovirus cell entry assay, luminescence; activity change, negative = inhibition: at 57.1 µM (top of the series) unless noted; series mostly up to 57.1 µM. An excerpt: Assay Provider: Wei Zheng, Ph.D.
National Center for Advancing Translational Sciences, National Institute of Health, Rockville, MD.
SARS-CoV-2 spike protein, within the viral envelope, mediates viral attachment and infection of host cells. The SARS-CoV-2 spike protein specifically binds to the host receptor ACE2 (Angiotensin-converting enzyme 2). This interaction promotes endocytosis of the viral particle, additional events lead to viral-host cell membrane fusion and release of the viral contents, allowing viral replication.
While SARS-CoV-2 requires BSL-3 facilities for live virus work, pseudotyped partices (PP) that incorporate SARS-CoV-2 spike proteins without replication elements could facilitate studies on viral entry mechanisms in a BSL-2 setting. This PP cell entry assay could also enable screening of small molecule compound libraries in BSL-2 setting to identify inhibitors of SARS-CoV-2 cell entry.
PROTOCOL TABLE (format as described by Inglese J, Shamu CE and Guy RK. 2007)
SEQUENCE No. (e.g., 1, 2, 3, etc.); […] (e.g., Cells, Incubation, Reagent, etc.); VALUE and DESCRIPTION.
1. Cells. Seed 1500 HEK293-ACE2 cells (Expi293F with stable expression of human ACE2) in 2 uL/well media (DMEM, 10% FBS, 1x L-glutamine, 1x Pen/Strep, 1 ug/ml puromycin) in white 1536-well assay plates (Greiner #782073).
2. Incubation. Incubate at 37C with 5% CO2 overnight (~16 h).
3. Compounds. Dispense 23 nL/well compounds in DMSO via pin transfer.
4. Incubation. Incubate for 1 hr at 37C 5% CO2.
5. Reagent. Dispense 2 uL/well of SARS-CoV-2-S pseudotyped particles. [a] PPs are produced with murine leukemia virus pseudotyping. [b] SARS-CoV-2-S is Wuhan-Hu-1 sequence (BEI #NR-52420) with C-terminal 19 amino acid truncation.
6. Centrifuge. […]
7. Incubation. Incubate at for 48 hr at 37C 5% CO2
8. Centrifuge. Remove supernatant with gentle centrifugation using a Blue Washer (BlueCat Bio).
9. Reagent. Dispense 4 uL/well of Bright-Glo Luciferase detection reagent (Promega #E2620).
10. Incubation. Incubate for 5 min at room temperature.
11. Detection. Read luminescence signal (Viewlux plate reader, PerkinElmer). Data was normalized with wells containing SARS-CoV-2-S PP as 100%, and wells containing bald PP (no fusion protein) as 0%.
For orientation: In qHTS, concentration-response curves come from the screen itself.
In the case of `COc1cc([C@@H]2c3cc4c(cc3[C@H](O)[C@H]3COC(=O)[C@@H]23)OCO4)cc(OC)c1OC`, the Potency was 1.26 µM (active).

As to `Nc1[nH]nc2nnc(-c3c(-c4ccccc4)nn4ccccc34)cc12`, the activity change, negative = inhibition was -11.3%.

Regarding `CO[C@@H]1C(N(C)C(=O)c2ccccc2)C[C@H]2O[C@]1(C)n1c3ccccc3c3c4c(c5c6ccccc6n2c5c31)C(=O)NC4=O` (stereo not given in full), the activity change, negative = inhibition is -47%.

As for `CC(C)COC(=O)OCN1C(=O)CN(CCN2CC(=O)N(COC(=O)OCC(C)C)C(=O)C2)CC1=O`, the activity change, negative = inhibition was -21.8%.

`O=c1[nH]c(=O)n(C2CCCO2)cc1F` (stereo not given): the activity change, negative = inhibition is -6.03%.

Turning to `Cc1ccc2nc(NC(=O)CSc3nc4c(c(=O)n3-c3ccccc3)SCC4)sc2c1`, the activity change, negative = inhibition was -16.9%.

Regarding `O=C(O)CCCc1c[nH]c2ccccc12`, the activity change, negative = inhibition came out at 0.874%.

For the molecule `CC[C@@](C)(Nc1ccnc(-c2c[nH]c3ncccc23)n1)C(=O)NCC(F)(F)F`, the activity change, negative = inhibition is -38.3%.

As for `O=c1c(-c2ccc(O)cc2)coc2cc(O)ccc12`, the result was inactive.

For `NC(=O)c1ccc2[nH]ccc2c1`, the activity change, negative = inhibition was -19.6%.

As to `CCN(C(=O)c1c(O)c2c(Cl)cccc2n(C)c1=O)c1ccccc1`, the activity change, negative = inhibition was -55.1% and -33%.

For `CCC(=O)NS(=O)(=O)c1ccc(-c2c(-c3ccccc3)noc2C)cc1`, the activity change, negative = inhibition is -22.2% and -23.1%.

`CCCCCCCCCC(=O)O`: the outcome was inactive.

`C#CCN(C)CC1=Cc2ccccc2Oc2ccccc21`: the activity change, negative = inhibition amounted to 1.65%.

For the molecule `CC(C)C(=O)Oc1ccc(CO)cc1[C@H](CCN(C(C)C)C(C)C)c1ccccc1`, the Potency was 14.1 µM (active).

Regarding `NC(=O)[C@@H](CC1CC1)[C@@H](CCC(F)(F)F)C(=O)N[C@H]1N=C(c2ccccc2)c2cccc(F)c2NC1=O`, the activity change, negative = inhibition was -2.84%.

For the molecule `CC(=O)O[C@H]1C[C@@H]2CC[C@H]3[C@H]4C[C@H]([N+]5(C)CCCCC5)[C@@H](OC(C)=O)[C@@]4(C)CC[C@@H]3[C@@]2(C)C[C@H]1[N+]1(C)CCCCC1`, the activity change, negative = inhibition is -10.4% and the result was inactive.

For the molecule `O=C1c2c(O)cccc2[C@@H]([C@@H]2O[C@H](CO)[C@@H](O)[C@H](O)[C@H]2O)c2cc(CO)cc(O)c21`, the activity change, negative = inhibition is -0.84%.

As to `CC(Oc1ccc(O)cc1)(P(=O)(O)O)P(=O)(O)O`, the activity change, negative = inhibition was -6.64%.

Consider `COc1ccc(S(=O)(=O)Nc2cccnc2Nc2ccc(O)cc2)cc1`, for which the Potency was 6.31 µM (active).

As for `Cc1cc(Cl)ccc1OCCCC(=O)NO`, the activity change, negative = inhibition is -10.4%.

Consider `O=C(Nc1ccc(Oc2ccnc3[nH]ccc23)c(F)c1)c1cccn(-c2ccc(F)cc2)c1=O`, for which the activity change, negative = inhibition was -21.9%.

With `N[C@@H](CC(=O)O)C(=O)O`, the outcome was “inactive [at 5.25 µM]”.

`COc1ccc2c(Oc3ccc(NC(=O)c4c(C)n(CC(C)(C)O)n(-c5ccccc5)c4=O)cc3F)ccnc2c1`: the activity change, negative = inhibition was -8.07%.

Take `O=C(O)CCn1c2c(c3ccccc31)C[C@H](NS(=O)(=O)c1ccc(F)cc1)CC2`: the activity change, negative = inhibition is -25.2% and -23.3%.

As for `CN[C@@H](C)C(=O)N[C@H]1CN(C(=O)CC(C)C)CC[C@H]2CC[C@@H](C(=O)NC(c3ccccc3)c3ccccc3)N2C1=O`, the activity change, negative = inhibition is 1.03%.

Consider `COCCOc1ccc2c(c1)ncn2-c1ccc2cccc(N3CCC(N)CC3)c2n1`, for which the Potency was 12.6 µM (active).

`Oc1ccc(-c2ccc(-c3cc(Nc4cccc(CNC5CC5)c4)n[nH]3)cc2)c(O)c1`: the Potency is 10 µM (active).

For the molecule `O=C(Cc1ccc(-c2ccc(OCCN3CCOCC3)cc2)cn1)NCc1ccccc1`, the activity change, negative = inhibition was -81.8%.

As to `C[C@H](CCC(=O)O)[C@H]1CC[C@H]2[C@H]3[C@@H](CC[C@]12C)[C@@]1(C)CC[C@@H](O)C[C@H]1C[C@@H]3O`, the activity change, negative = inhibition was 0.336%.

As for `O=C(c1ccc(C(=O)N2CCC(N3CCCC3)CC2)c(Nc2ccccc2)c1)N1CCC(N2CCCC2)CC1`, the activity change, negative = inhibition was -24.6%.

As to `CCCCOc1c(C(=O)c2c(F)cc(C)cc2F)cnc2n[nH]cc12`, the Potency is 1.12 µM (active).

As to `Cc1c(Cn2c(C)nc3c(C(=O)O)cc(N4CCOCC4)cc32)cccc1C(F)(F)F`, the activity change, negative = inhibition is -3.96%.

`CCCCCCCCCCCC(=O)OCC(O)CO` (stereo not given): the outcome was inactive.

Turning to `O=C(O)C1=CC(O)C(O)[C@H](O)C1` (stereo not given in full), the activity change, negative = inhibition was -8.99%.

`CCOc1nc2cccc(C(=O)OCc3oc(=O)oc3C)c2n1Cc1ccc(-c2ccccc2-c2noc(O)n2)cc1`: the activity change, negative = inhibition is -28.5%.

Consider `O=C(Nc1cccc(Nc2ncc(Br)c(NCCc3cnc[nH]3)n2)c1)N1CCCC1`, for which the activity change, negative = inhibition was -97.2%.

Still in this test, the particulars now being: SARS-CoV-2 pseudovirus cell entry assay, luminescence; at 5.25 µM (top of the series).
On to `c1cc(CN2CCCNCCNCCCNCC2)ccc1CN1CCCNCCNCCCNCC1`, for which the activity change, negative = inhibition was -25.3%.

Staying with this test, now noted: SARS-CoV-2 pseudovirus cell entry assay, luminescence; at 57.1 µM (top of the series).
Regarding `c1cc(CN2CCCNCCNCCCNCC2)ccc1CN1CCCNCCNCCCNCC1`, the activity change, negative = inhibition is -51.7%.
